# Where “and” joins values, the source holds several entries; their conditions need not be identical. Equal values may be shown once. ± gives the standard deviation of the averaged measurements. Over roughly 2,900 compounds, “NF-kB SEAP reporter activity, fold change vs agonist alone” has its median near 0.99; the highest 2% begin near 2.6. Only a selection was taken, and the highest values are over-represented in it overall.
# What was measured:
# RAW-Dual [1] = experiment: NF-kB SEAP reporter activity, fold change vs agonist alone; cytotoxicity flag (confluency mask): not cytotoxic; higher = enhanced NF-kB activity
# Summary of the method: (§1)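 Cytotoxic wells were those whose IncuCyte confluency was below 70% of agonist controls in both mask sets. The cells were RAW-Dual macrophages at 50,000 cells/well in DMEM on 384-well plates, dosed with 50 nL of library stock by pin tool, stimulated with a PRR agonist 1 h later, and kept at 37 °C, 5% CO2 for 20 hours. IRF and NF-κB reporter activity, as fold change over agonist-alone wells, came from supernatant read by QuantiLuc luminescence and QuantiBlue absorbance, respectively.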
# RAW-Dual [2] = experiment: NF-kB SEAP reporter activity, fold change vs agonist alone; higher = enhanced NF-kB activity; conditions: library stock concentration (final ~1000-fold dilution): 10 mM
# Summary of the method: as §1
# RAW-Dual [3] = experiment: NF-kB SEAP reporter activity, fold change vs agonist alone; cytotoxicity flag (confluency mask): cytotoxic (confluency <70% of control); higher = enhanced NF-kB activity
# Summary of the method: as §1
# [4] = agonist: ODN 1826 (TLR9) 0.5 ug/mL
# [5] = agonist: Pam2CSK4 (TLR2/6) 0.1 ug/mL
# [6] = agonist: Pam3CSK4 (TLR2/1) 0.1 ug/mL
# [7] = cytotoxicity flag (confluency mask): not cytotoxic, agonist: Imiquimod (TLR7) […]
# [8] = cytotoxicity flag (confluency mask): not cytotoxic, agonist: MPLA (TLR4) […]
structure (smiles),measurement,setting,value
Nc1nc(NCCc2ccc(O)cc2)nc2nc(-c3ccco3)nn12 (library stock concentration (final ~1000-fold dilution): 10 mM),NF-kB SEAP reporter activity,RAW-Dual [1]; agonist: LPS (TLR4) 0.1 ug/mL,1.81
same,NF-kB SEAP reporter activity,RAW-Dual [1]; [4],1.56
same,NF-kB SEAP reporter activity,RAW-Dual [1]; [5],1.16
same,NF-kB SEAP reporter activity,RAW-Dual [1]; [6],1.41
CC(C)C(CO)Nc1nc(Nc2cccc(Cl)c2)c2ncn(C(C)C)c2n1 (centres undefined),NF-kB SEAP reporter activity,RAW-Dual [2]; [7],1.19
same,NF-kB SEAP reporter activity,RAW-Dual [2]; [8],1.14
C=C1CCC2C(C)(COC(=O)CCC(=O)O)C(OC(=O)CCC(=O)O)CCC2(C)C1C=CC1=CCOC1=O (centres undefined),NF-kB SEAP reporter activity,RAW-Dual [2]; [7],0.865
same,NF-kB SEAP reporter activity,RAW-Dual [2]; [8],1.03
C=C1CCC2C(C)(COC(=O)CCC(=O)O)C(OC(=O)CCC(=O)O)CCC2(C)C1C=CC1=CCOC1=O (centres undefined) (library stock concentration (final ~1000-fold dilution): 10 mM),NF-kB SEAP reporter activity,RAW-Dual [1]; agonist: LPS (TLR4) 0.1 ug/mL,1.34
same,NF-kB SEAP reporter activity,RAW-Dual [1]; [4],0.979
same,NF-kB SEAP reporter activity,RAW-Dual [1]; [5],1.26
same,NF-kB SEAP reporter activity,RAW-Dual [1]; [6],1.02
CN1CCN(CCCNc2ncc(Cl)c(-c3cc4c(C(=O)NC5CC5)cccc4s3)n2)CC1.Cl.Cl.Cl,NF-kB SEAP reporter activity,RAW-Dual [2]; [7],0.215 ± 0.045
same,NF-kB SEAP reporter activity,RAW-Dual [2]; [8],0.2944 ± 0.00089
CN1CCN(CCCNc2ncc(Cl)c(-c3cc4c(C(=O)NC5CC5)cccc4s3)n2)CC1.Cl.Cl.Cl (library stock concentration (final ~1000-fold dilution): 10 mM),NF-kB SEAP reporter activity,RAW-Dual [1]; agonist: LPS (TLR4) 0.1 ug/mL,0.313 ± 0.14
same,NF-kB SEAP reporter activity,RAW-Dual [1]; [4],0.174 ± 0.0094
same,NF-kB SEAP reporter activity,RAW-Dual [1]; [5],0.0865 ± 0.0023
same,NF-kB SEAP reporter activity,RAW-Dual [1]; [6],0.134 ± 0.0077
CCO.N#CC(=C(\N)Sc1ccccc1N)/C(C#N)=C(/N)Sc1ccccc1N,NF-kB SEAP reporter activity,RAW-Dual [2]; [7],0.206
same,NF-kB SEAP reporter activity,RAW-Dual [2]; [8],0.236
CCO.N#CC(=C(\N)Sc1ccccc1N)/C(C#N)=C(/N)Sc1ccccc1N (library stock concentration (final ~1000-fold dilution): 10 mM),NF-kB SEAP reporter activity,RAW-Dual [1]; agonist: LPS (TLR4) 0.1 ug/mL,0.241
same,NF-kB SEAP reporter activity,RAW-Dual [1]; [4],0.368
same,NF-kB SEAP reporter activity,RAW-Dual [1]; [5],0.0792
same,NF-kB SEAP reporter activity,RAW-Dual [1]; [6],0.146
CCOC(=O)c1ccc(NC2CCCCC2)c(N)c1,NF-kB SEAP reporter activity,RAW-Dual [2]; [7],1.14
same,NF-kB SEAP reporter activity,RAW-Dual [2]; [8],1.57
CCn1cc(C(=O)O)c(=O)c2cc(F)c(N3CCN(C)CC3)cc21.CS(=O)(=O)O,NF-kB SEAP reporter activity,RAW-Dual [2]; [7],0.916
same,NF-kB SEAP reporter activity,RAW-Dual [2]; [8],0.878
CCOC(=O)c1ccc(NC2CCCCC2)c(N)c1 (library stock concentration (final ~1000-fold dilution): 10 mM),NF-kB SEAP reporter activity,RAW-Dual [1]; agonist: LPS (TLR4) 0.1 ug/mL,2.07
same,NF-kB SEAP reporter activity,RAW-Dual [1]; [4],1.28
same,NF-kB SEAP reporter activity,RAW-Dual [1]; [5],0.963
same,NF-kB SEAP reporter activity,RAW-Dual [1]; [6],1.09
CCn1cc(C(=O)O)c(=O)c2c(N)c(F)c(NC3CCCCC3)cc21 (library stock concentration (final ~1000-fold dilution): 10 mM),NF-kB SEAP reporter activity,RAW-Dual [1]; agonist: LPS (TLR4) 0.1 ug/mL,4.89
same,NF-kB SEAP reporter activity,RAW-Dual [1]; [4],2.9
same,NF-kB SEAP reporter activity,RAW-Dual [1]; [5],1.85
same,NF-kB SEAP reporter activity,RAW-Dual [1]; [6],3.32
CCn1cc(C(=O)O)c(=O)c2c(N)c(F)c(NC3CCCCC3)cc21,NF-kB SEAP reporter activity,RAW-Dual [2]; [7],1.75
same,NF-kB SEAP reporter activity,RAW-Dual [2]; [8],1.95
CCn1cc(C(=O)O)c(=O)c2cc(F)c(N3CCN(C)CC3)cc21.CS(=O)(=O)O (library stock concentration (final ~1000-fold dilution): 10 mM),NF-kB SEAP reporter activity,RAW-Dual [1]; agonist: LPS (TLR4) 0.1 ug/mL,0.962
same,NF-kB SEAP reporter activity,RAW-Dual [1]; [4],1.03
same,NF-kB SEAP reporter activity,RAW-Dual [1]; [5],1.11
same,NF-kB SEAP reporter activity,RAW-Dual [1]; [6],1.12
O=C1C2C3CCC(C3)C2C(=O)N1CC1CCCCC1CN1CCN(c2nsc3ccccc23)CC1 (centres undefined),NF-kB SEAP reporter activity,RAW-Dual [2]; [7],0.878
same,NF-kB SEAP reporter activity,RAW-Dual [2]; [8],1.06
O=C1C2C3CCC(C3)C2C(=O)N1CC1CCCCC1CN1CCN(c2nsc3ccccc23)CC1 (centres undefined) (library stock concentration (final ~1000-fold dilution): 10 mM),NF-kB SEAP reporter activity,RAW-Dual [1]; agonist: LPS (TLR4) 0.1 ug/mL,0.728
same,NF-kB SEAP reporter activity,RAW-Dual [1]; [4],0.931
same,NF-kB SEAP reporter activity,RAW-Dual [1]; [5],0.983
same,NF-kB SEAP reporter activity,RAW-Dual [1]; [6],1.07
O=C(Nc1ccc([N+](=O)[O-])cc1Cl)c1cc(Cl)ccc1O (library stock concentration (final ~1000-fold dilution): 10 mM),NF-kB SEAP reporter activity,RAW-Dual [1]; agonist: LPS (TLR4) 0.1 ug/mL,6.96
same,NF-kB SEAP reporter activity,RAW-Dual [1]; [4],0.713
same,NF-kB SEAP reporter activity,RAW-Dual [1]; [5],0.379
same,NF-kB SEAP reporter activity,RAW-Dual [1]; [6],0.527
O=C(Nc1cc(C(F)(F)F)ccc1C(F)(F)F)c1cc(Br)ccc1O,NF-kB SEAP reporter activity,"RAW-Dual [2]; cytotoxicity flag (confluency mask): cytotoxic (confluency <70% of control), agonist: Imiquimod (TLR7) […]",0.255
same,NF-kB SEAP reporter activity,"RAW-Dual [2]; cytotoxicity flag (confluency mask): cytotoxic (confluency <70% of control), agonist: MPLA (TLR4) […]",2.3
O=C(Nc1ccncc1)c1cc([N+](=O)[O-])ccc1Cl,NF-kB SEAP reporter activity,RAW-Dual [2]; [7],0.837
same,NF-kB SEAP reporter activity,RAW-Dual [2]; [8],0.684
Cl.NCCOc1ccc(Cl)cc1C(=O)Nc1ccc([N+](=O)[O-])cc1Cl (library stock concentration (final ~1000-fold dilution): 10 mM),NF-kB SEAP reporter activity,RAW-Dual [1]; agonist: LPS (TLR4) 0.1 ug/mL,1.29
same,NF-kB SEAP reporter activity,RAW-Dual [1]; [4],0.59
same,NF-kB SEAP reporter activity,RAW-Dual [1]; [5],0.918
same,NF-kB SEAP reporter activity,RAW-Dual [1]; [6],0.91
Cl.Nc1ccc(Cl)cc1C(=O)C(F)(F)F (library stock concentration (final ~1000-fold dilution): 10 mM),NF-kB SEAP reporter activity,RAW-Dual [1]; agonist: LPS (TLR4) 0.1 ug/mL,1.2
same,NF-kB SEAP reporter activity,RAW-Dual [1]; [4],1.04
same,NF-kB SEAP reporter activity,RAW-Dual [1]; [5],1.01
same,NF-kB SEAP reporter activity,RAW-Dual [1]; [6],0.971
CC(ONC(=O)c1cc(C(F)(F)F)cc(C(F)(F)F)c1)C(=O)Nc1ccc(Cl)cc1 (centres undefined),NF-kB SEAP reporter activity,RAW-Dual [2]; [7],0.98
same,NF-kB SEAP reporter activity,RAW-Dual [2]; [8],1.4
O=C(Nc1cc(C(F)(F)F)ccc1N1CCCCC1)c1ccncc1 (library stock concentration (final ~1000-fold dilution): 10 mM),NF-kB SEAP reporter activity,RAW-Dual [1]; agonist: LPS (TLR4) 0.1 ug/mL,0.802
same,NF-kB SEAP reporter activity,RAW-Dual [1]; [4],0.875
same,NF-kB SEAP reporter activity,RAW-Dual [1]; [5],0.764
same,NF-kB SEAP reporter activity,RAW-Dual [1]; [6],0.771
Cl.NCCOc1ccc(Cl)cc1C(=O)Nc1ccc([N+](=O)[O-])cc1Cl,NF-kB SEAP reporter activity,RAW-Dual [2]; [7],1.31
same,NF-kB SEAP reporter activity,RAW-Dual [2]; [8],0.949
O=C(Nc1cc(C(F)(F)F)cc(C(F)(F)F)c1)c1cc(Cl)ccc1O (library stock concentration (final ~1000-fold dilution): 10 mM),NF-kB SEAP reporter activity,RAW-Dual [3]; agonist: LPS (TLR4) 0.1 ug/mL,4.53 and 3.94
same,NF-kB SEAP reporter activity,RAW-Dual [3]; [4],1.84 and 1.74
same,NF-kB SEAP reporter activity,RAW-Dual [3]; [5],1.25 and 1.03
same,NF-kB SEAP reporter activity,RAW-Dual [3]; [6],1.99 and 1.13
Cl.Nc1ccc(Cl)cc1C(=O)C(F)(F)F,NF-kB SEAP reporter activity,RAW-Dual [2]; [8],1.24
O=C(Nc1cc(C(F)(F)F)ccc1N1CCCCC1)c1ccncc1,NF-kB SEAP reporter activity,RAW-Dual [2]; [7],0.957
same,NF-kB SEAP reporter activity,RAW-Dual [2]; [8],1.01
O=C(Nc1cc(C(F)(F)F)ccc1C(F)(F)F)c1cc(Br)ccc1O (library stock concentration (final ~1000-fold dilution): 10 mM),NF-kB SEAP reporter activity,RAW-Dual [3]; agonist: LPS (TLR4) 0.1 ug/mL,2.68
same,NF-kB SEAP reporter activity,RAW-Dual [3]; [4],1.82
same,NF-kB SEAP reporter activity,RAW-Dual [3]; [5],0.573
same,NF-kB SEAP reporter activity,RAW-Dual [3]; [6],0.839
O=C(Nc1ccc([N+](=O)[O-])cc1Cl)c1cc(Cl)ccc1O,NF-kB SEAP reporter activity,RAW-Dual [2]; [7],1
same,NF-kB SEAP reporter activity,RAW-Dual [2]; [8],1.05
CC(ONC(=O)c1cc(C(F)(F)F)cc(C(F)(F)F)c1)C(=O)Nc1ccc(Cl)cc1 (centres undefined) (library stock concentration (final ~1000-fold dilution): 10 mM),NF-kB SEAP reporter activity,RAW-Dual [1]; agonist: LPS (TLR4) 0.1 ug/mL,1.45
same,NF-kB SEAP reporter activity,RAW-Dual [1]; [4],0.913
same,NF-kB SEAP reporter activity,RAW-Dual [1]; [5],0.239
same,NF-kB SEAP reporter activity,RAW-Dual [1]; [6],0.6
Cc1oncc1C(=O)Nc1ccc(C(F)(F)F)cc1 (library stock concentration (final ~1000-fold dilution): 10 mM),NF-kB SEAP reporter activity,RAW-Dual [1]; agonist: LPS (TLR4) 0.1 ug/mL,0.926
same,NF-kB SEAP reporter activity,RAW-Dual [1]; [4],1.24
same,NF-kB SEAP reporter activity,RAW-Dual [1]; [5],0.908
same,NF-kB SEAP reporter activity,RAW-Dual [1]; [6],1.07
Cc1oncc1C(=O)Nc1ccc(C(F)(F)F)cc1,NF-kB SEAP reporter activity,RAW-Dual [2]; [7],1.24
same,NF-kB SEAP reporter activity,RAW-Dual [2]; [8],1.15
O=C(Nc1ccncc1)c1cc([N+](=O)[O-])ccc1Cl (library stock concentration (final ~1000-fold dilution): 10 mM),NF-kB SEAP reporter activity,RAW-Dual [1]; agonist: LPS (TLR4) 0.1 ug/mL,0.801
same,NF-kB SEAP reporter activity,RAW-Dual [1]; [4],0.584
same,NF-kB SEAP reporter activity,RAW-Dual [1]; [5],0.853
same,NF-kB SEAP reporter activity,RAW-Dual [1]; [6],0.69

# From the supplement of paper PMC10037445
